# Test results reported in the supplement of paper PMC6555819.
# Experiments:
# Test in all cases: PBM binding z-score (relative to random genomic background probes); higher = stronger binding; sequences stand for … in GC…GCGATTGACAGCGTAGAATGAAGG
# [1] = tested on: PPARg:RXRa DBDmut IVT, anti-RXR (DBD mutation: RXRa K156A/R161A, NR concentration 270 nM, RXRa partner concentration 90 nM)
# Outline: (§1)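 For binding z-scores, the reference was random background probes on custom Agilent 4×180K protein-binding microarrays. These arrays were incubated 1 h with ligand-free nuclear receptor dimers in PBS pH 7.4, 2% milk, 0.02% Triton X-100, 1 mM DTT, 0.2 mg/mL BSA and 0.4 mg/ml salmon testes DNA. Fluorescence was scanned after antibody detection of each partner (one per run) and regression-normalized.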
# [2] = tested on: PPARg:RXRa IVT, anti-PPARg (NR concentration 270 nM, RXRa partner concentration 90 nM)
# Outline: as §1
# [3] = tested on: PPARg DBDmut:RXRa IVT, anti-PPARg (DBD mutation: PPARg1 K132A/R137A, NR concentration 270 nM, RXRa partner concentration 90 nM)
# Outline: as §1
# [4] = tested on: PPARg DBDmut IVT, anti-PPARg (DBD mutation: PPARg1 K132A/R137A, NR concentration 270 nM)
# Outline: as §1
# [5] = tested on: PPARg homodimer (NR concentration 180 nM)
# Outline: as §1
# [6] = tested on: PXR:RXRa (NR concentration 270 nM, RXRa partner concentration 90 nM)
# Outline: as §1
# [7] = tested on: PXR homodimer (NR concentration 270 nM)
# Outline: as §1
# [8] = tested on: RARa:RXR (NR concentration 270 nM, RXRa partner concentration 90 nM)
# Outline: as §1
# [9] = tested on: RARa homodimer (NR concentration 270 nM)
# Outline: as §1
# [10] = tested on: RARb:RXRa (NR concentration 270 nM, RXRa partner concentration 90 nM)
# Outline: as §1
Sequence,PBM binding z-score [1],PBM binding z-score [2],PBM binding z-score [3],PBM binding z-score [4],PBM binding z-score [5],PBM binding z-score [6],PBM binding z-score [7],PBM binding z-score [8],PBM binding z-score [9],PBM binding z-score [10]
TTACCAAGGTGAAGGTCGATGATCCCTCTGTAGA,1.53,3.14,-0.416,-0.0425,0.524,0.883,0.0636,1.36,0.0108,2.11
TAGCCTAGGTCAGACCGGGCCAGTATACGCTATA,0.42,1.13,-0.551,-1.06,0.235,0.913,-0.412,1.14,-1.16,3
ACTAGCAGGCCAAGGGTCACTCCAGATTAGTCCG,1.08,3.57,-0.0917,-0.469,1.44,2.68,0.019,3.79,0.278,3.42
AGTAGCAGGCCAAGTTTGGGTCACTCAAACAAAG,0.369,1.17,-1.1,-1.36,0.195,0.663,-0.57,1.64,-0.486,1.72
AGAATGAGGTTATTAAGATCAGGCAATTGCGGTC,2.95,2.56,0.272,0.448,0.366,1.2,0.322,1.47,0.167,1.33
ATCTCTAAGTAAAAGTTCAGTGAATCCCGAGGAT,-0.124,0.598,0.919,0.992,1.15,1.72,1.61,1.19,1.33,2.33
ACTGGGAGGACAAAGGTCAGAGCTACGCCAGTGA,0.413,3.95,0.328,0.253,4.03,4.16,0.638,5.46,1.31,4.64
CGTCCAAGGTTAGAGAGGTCAGTGAATGCCGAGT,0.939,1.57,-1.21,-1.38,2.67,4.07,7.59,3.61,1.11,3.66
GTACCAAGGTGAATCGGTCGTTGATGAGTAGGCG,1.93,2.44,-0.354,-0.848,-0.00106,-0.262,-0.354,0.293,-0.11,1.67
CCTCGGAGGAGAGAAGGTCAGAGCTGTCCGCTTT,-0.223,-0.125,-1.3,-1.71,0.917,1.24,-0.114,1.74,-0.103,2.35
GATACATGGTCAAGGCCAGAGTACGCGTATTGAT,0.0376,0.621,-0.439,0.11,-0.243,-0.158,-0.13,-0.204,-0.125,1.25
ATCTCTAGGTAAAGATAGTTCAGTTAATGCAAAT,2.3,1.96,0.842,0.769,1.02,1.26,0.841,0.925,1.28,0.672
CCTGACGGGTCACGAGGTTATAGCACGACGAGCG,2.13,3.75,0.388,0.539,3.04,4.13,0.0429,5.48,1.05,4.32
TCATATAGGTCAAGGTGAAAGTCGAACGATATGA,6.82,7.8,3.34,3.56,2.98,3.06,0.0786,3.99,0.732,4.84
CCTTACGGGTCACTGACAGGTTATTGCATTTGGA,3.48,3.61,0.525,0.563,2.74,3.89,0.344,4.51,0.71,4.04
CCTACTGGGCCAAAAAGGGCATTGATGCCGATAA,3.27,2.46,-1.19,-0.893,0.55,-0.0509,-0.102,-0.0363,-0.572,1.49
ATCTCTAGGTAACAGGTTCAGTGAAAGAGAGGAC,3.85,3.15,1.83,1.35,1.4,0.871,1.43,0.854,0.973,0.893
CCTAGCAGGCCAGTCTGGGTCACTCAAGGCTTGA,1.92,2.62,-1.53,-2.16,-0.0647,0.811,-0.718,1.45,-1.53,1.42
TGTCAAAGTTCAAATGTAACGTAAGTATCCACAC,0.32,4.15,1.72,2.11,2.82,5.13,4.03,3.93,2.08,5.02
CAGCCTAGGTCAGGGCCTGTATAGGAGGAACGTT,1.45,1.31,-0.895,-1.4,0.134,0.236,-0.76,0.971,-1.2,3.33
GCGACTGGGGCAAAGCAGGTTAACATAAGGTTGG,4.62,3.42,-0.747,-0.874,0.353,0.721,-0.496,1.1,-0.822,1.05
GCTCAGAGGACAAGGTCAGAGCTTTGTCCGTAGA,0.92,0.924,-1.05,-1.28,0.348,1.74,-0.21,2.17,-0.133,3.78
ATATGTTGGTTAAGGGTCATTCAGGTTGGTTCGC,1.61,3.8,1.51,1.87,4.23,5.21,3.35,4.73,3.39,3.39
GCGCGGAGGACAAGGTCAGAGCTTTGTCCGTAGA,-0.241,0.514,-1.67,-1.56,0.0737,1.5,-0.325,2.13,-1.01,3.4
